Measured values published in PubChem BioAssay AID1240 (Sanford-Burnham Center for Chemical Genomics, 2008).
Hit rate of the full screen: of about 50,000 compounds, about 800 (1.6%) showed an effect of 50% or more. Shown is part of a subset that was picked to be rich in strong results.

The compounds below were run against Bcl-2-like protein 10 (Homo sapiens) (UniProt Q9HD36) (assay: Phenotype converters, Bcl-B/TR3 peptide binding displacement, primary biochemical FP (AID 1240;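 also: 0% = Bcl-B with tracer peptide and DMSO and 100% = tracer peptide lacking Bcl-B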)). Conditions: GST-Bcl-B / FITC-TR3 peptide fluorescence polarization; stronger effect = higher value; compound at 3.75 mg/L.
Chain of Bcl-2-like protein 10 (Homo sapiens) (Q9HD36 whole entry, looked up): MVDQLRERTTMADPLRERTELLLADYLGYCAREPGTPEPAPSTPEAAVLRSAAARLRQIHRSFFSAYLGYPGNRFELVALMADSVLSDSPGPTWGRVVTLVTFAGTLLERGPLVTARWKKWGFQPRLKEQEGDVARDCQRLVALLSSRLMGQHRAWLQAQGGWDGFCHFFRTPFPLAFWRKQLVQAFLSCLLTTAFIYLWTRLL

| Structure (SMILES) | displacement |
| --- | --- |
| C/C(=N/NC(=O)c1cccnc1)c1cc(O)ccc1O | -12% |
| Nc1nonc1-c1ncc(-c2ccc(Br)cc2)nn1 | 30.1% |
| Cc1c(Nc2nc3nonc3nc2Nc2cccc(Cl)c2)c(=O)n(-c2ccccc2)n1C | 10% |
| O=C(/C=C/Nc1ccccc1F)c1ccc(Br)cc1 | 85.6% |
| COc1ccc(CC(=O)Nc2sc3c(c2C(=O)Nc2ccccc2Cl)CCCC3)cc1 | -9.7% |
| CSc1nc(-c2ccccc2)nc2[nH]c(-c3ccccc3)cc(=O)c12 | 44.4% |
| Cc1cccc(C(=O)Oc2ccc(/C=C3/N=C(c4ccccc4)OC3=O)cc2)c1 | 0.5% |
| O=C(O)CN1C(=O)/C(=C\c2ccc(-c3ccccc3Cl)o2)SC1=S | -121% |
| COc1cc(C=NN2CCN(Cc3ccc(C)cc3C)CC2)cc(Br)c1O | 10.3% |
| CN(C)c1ccnc2sc(C(=O)c3ccc(Br)cc3)c(N)c12 | 10% |
| O=C(Nc1ccc(I)cc1)c1ccc(Cl)cc1Cl | 6.9% |
| O=C(Oc1cccc(-c2cnc3ccccc3n2)c1)c1cccc(S(=O)(=O)N2CCOCC2)c1 | 225% |
| CCOC(=O)c1ccc(NC(=O)CC)cc1 | 4.7% |
| COc1cccc(/C=C/c2cc(C(F)(F)F)[nH]c(=O)n2)c1OC | 121% |
| CN(C)CCCNC(=O)/C=C/c1ccc(C(C)(C)C)cc1 | 6.4% |
| O=C1NC(=O)N(c2ccc(Cl)cc2)C(=O)/C1=C\c1ccc(-c2ccc(C(=O)O)c(Cl)c2)o1 | -7.8% |
| CCc1ccccc1NC(=O)/C(C#N)=C\c1ccc(Sc2ccccc2)o1 | -12.2% |
| CCOC(=O)c1ccc(-c2ccc(/C=C3/SC(=S)N(CC(=O)O)C3=O)o2)cc1 | -83.7% |
| CN1C(=O)C(=Cc2ccc(-c3cccc(Cl)c3Cl)o2)C(=O)N(C)C1=O | 4.6% |
| CC(C)N1C(=O)c2cccc3c(N4CCCCC4)ccc(c23)C1=O | 9.8% |
| COc1ccc(OCC(O)Cn2c(C)nc3ccccc32)cc1 (stereo not drawn) | -22.4% |
| O=C1C2=C(Nc3ccccc3SC2c2ccc3c(c2)OCO3)c2ccccc21 (stereo not drawn) | -16.3% |
| O=C(O)c1cccc2c1NC(c1ccccc1Br)C1CC=CC21 (stereo not drawn) | 132% |
| CCOC(=O)C(C(=O)OCC)=C1Sc2ccccc2N1C | 13.4% |
| CCOc1ccc(NC(=O)/C=C/c2ccc(Cl)cc2)cc1 | 10.1% |

| Structure (SMILES) | displacement |
| --- | --- |
| CCOC(=O)C1=C(O)/C(=C/c2ccc(N(C)C)cc2)SC1=Nc1ccc(Cl)cc1 | 170% |
| CCOc1ccc(NC(=O)CC2S/C(=N\N=C(/C)c3cccc(NC(C)=O)c3)NC2=O)cc1 (stereo not drawn) | -11% |
| COc1ccc(CN2CCN(C3CCC(c4ccccc4)CC3)CC2)c(OC)c1OC (stereo not drawn) | -12% |
| COc1ccc(-n2c(=O)c3c4c(sc3n3c(SCCC(C)C)nnc23)CCCC4)cc1 | 89.8% |
| CC(=O)Nc1nonc1-c1nc2ccccc2n1Cc1ccc(C(C)(C)C)cc1 | 52.2% |
| Nc1c(Cl)cc2c(c1Oc1ccccc1)C(=O)c1ccccc1C2=O | 8.6% |
| O=C(CN1C(=O)c2ccccc2C1=O)Nc1nc(-c2ccccc2)cs1 | -6.7% |
| COc1ccc(/C=N/Nc2ncc(Br)cn2)cc1 | -11.3% |
| Cc1onc(-c2c(F)cccc2Cl)c1C(=O)NCc1ccc(Cl)cc1 | -6.9% |
| COc1ccc(N=C2NC(=O)/C(=C/c3ccc(Cl)cc3)S2)cc1 | 10.7% |
| C=CCOC(=O)C1=C(C)NC(C)=C(C(=O)OCC=C)C1c1ccc(C)o1 | 12.2% |
| CCCCOc1ccc(N2C(=O)c3cccc4cccc(c34)C2=O)cc1 | 0.2% |
| NC(=S)N/N=C/c1cccn1-c1ccc([N+](=O)[O-])cc1 | -1% |
| Cc1cc(C)c(NC(=O)c2ccccc2[N+](=O)[O-])c(C)c1 | 13.5% |
| Cc1ccc(S(=O)(=O)Nc2ccc(S(=O)(=O)N3CCCCC3)cc2)cc1[N+](=O)[O-] | -4% |
| Oc1ccc(Br)cc1C=NCc1ccco1 | 3.3% |
| COc1ccc(Cn2c(O)c(/C=C3\C=CC=N3)c(=O)[nH]c2=O)cc1 | 12.5% |
| Clc1ccc(N2CCN(N=Cc3c(Cl)cccc3Cl)CC2)cc1 | 8.5% |
| O=C(N/N=C/c1cccnc1)/C(=C\c1cccs1)NC(=O)c1ccccc1 | -9.3% |
| CC(=O)Oc1cccc(/C=C2\C=C(c3ccc(C)cc3)OC2=O)c1 | 7% |
| O=C(c1ccccc1)N1CCN(Cc2cccc(Oc3ccccc3)c2)CC1 | -8.8% |
| C=CCOc1ccc(/C=C2/C(=O)NC(=O)N(c3ccc(C)cc3)C2=O)cc1OCC | -2.8% |
| C=CCOC(=O)C1=C(C)NC(=S)NC1c1ccccc1OCC (stereo not drawn) | 2.1% |
| O=c1c2ccccc2nc(/C=C/c2ccc3c(c2)OCO3)n1-c1cccc2ccccc12 | 78.1% |
| COc1cc(Br)c(/C=c2/sc3nc4ccccc4n3c2=O)cc1OC | 132% |

| Structure (SMILES) | displacement |
| --- | --- |
| Cc1ccc(/C=C2\SC(=Nc3ccc(O)cc3)NC2=O)cc1 | 0.1% |
| O=c1[nH]c(=O)n(-c2ccc(Br)cc2)c(O)c1C=C1C=CC=N1 | 123% |
| CCOC(=O)CNC1CC(C)(C)NC(C)(C)C1 | -1.2% |
| C=CCN1C(=O)/C(=C\c2ccc(-c3ccccc3Cl)o2)SC1=S | 149% |
| CC(=O)c1cccc(N2C(=O)C3CCCCC3C2=O)c1 (stereo not drawn) | -12.9% |
| CC1(C)Cc2ccccc2C(/C(=N\O)C(=O)c2ccccc2)=N1 | 13.1% |
| O=[N+]([O-])c1cc(C(F)(F)F)ccc1N/N=C/c1ccc(F)cc1 | 6.3% |
| COC(=O)c1sccc1NC(=O)c1cc(-c2ccccc2Cl)nc2ccccc12 | 22.7% |
| Clc1ccc(CN2CCN(/N=C/c3ccc(Br)s3)CC2)cc1 | 14.6% |
| COc1cc(N=Cc2c(O)n(-c3ccc(Cl)cc3)c(=O)[nH]c2=O)cc(OC)c1 | 70.5% |
| CC1CCN(C2=NC(=O)/C(=C/c3ccc(N(C)C)cc3)S2)CC1 | 157% |
| Cc1cc(N2C(=O)NC(=O)/C(=C\c3ccc(N(C)C)o3)C2=O)ccc1Br | 153% |
| S=C1NC(c2ccccc2)=NCN1c1ccccc1 | 1.8% |
| Cc1ccc(C(=O)Nc2ccc(NC(=O)c3ccco3)cc2)cc1C | -0.4% |
| CSc1ccc(/C=C(\NC(=O)c2ccc(C)cc2)C(=O)Nc2cccc(C)c2)cc1 | -2.7% |
| CSc1ccccc1NC(=O)c1ccc([N+](=O)[O-])cc1 | 10.7% |
| O=C(O)CCCCCN1C(=O)C(O)=C(C(=O)/C=C/c2ccccc2)C1c1ccccc1Cl (stereo not drawn) | -7.2% |
| Cc1n[nH]c(C)c1Sc1ccccc1N=Cc1cc(Cl)ccc1O | 0% |
| CCOC(=O)C1=C(O)/C(=C\c2ccc(OC)cc2)N=C1C | 4.4% |
| COc1ccc(C2=NC(=Cc3cccc4ccccc34)C(=O)O2)cc1 | 108% |
| Clc1ccc(-c2noc(CCc3ccccc3)n2)cc1 | 13.2% |
| O=C(/C=C/c1ccccc1)Nc1ccc(O)c(-c2nc3ccccc3o2)c1 | -3.2% |
| COc1ccc(CCN=Cc2c(C(F)(F)F)[nH]n(-c3nc4ccccc4s3)c2=O)cc1OC | 69.9% |
